{"source": "the supplement of paper PMC11417369", "note": "± gives the standard deviation of the averaged measurements. In all, about 25,000 sequences were measured (“ln(normalized median fluorescence intensity)”: median about 8.6, highest 2% from about 10 on). Only a selection was taken, and the highest values are over-represented in it overall.", "data": [{"system": "PfAP2-EXP AP2 domain (GST-tagged)", "assay": "gcPBM binding intensity (ln(normalized median fluorescence intensity)); higher = stronger DNA binding", "in_short": "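DNA-binding domains from P. falciparum, fused to GST and produced in E. coli, were put on an Agilent 4 × 180k double-stranded probe array for 1 h in 1× PBS holding 1% milk, 0.2 mg/ml BSA, 0.5% salmon testes DNA and 0.03% Triton X-100. Probes were primer-extended, 36 bp long and drawn from intergenic genomic regions, with negative controls included. After Alexa488 anti-GST antibody detection and a 488 nm scan, binding intensity was set as the highest Masliner-normalised natural-log median intensity across replicate spots of either probe orientation.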", "values": [{"sequence": "ATATATATATATATAACACACGTGTATATATATGTA [CACACA_site3644]", "gcPBM binding intensity (ln)": "10.2 ± 0.23"}, {"sequence": "TACATATTTTATAGCACACAAATAATAATATGTAGT [CACACA_site688]", "gcPBM binding intensity (ln)": "8.68 ± 0.31"}, {"sequence": "TTAAATGTTATATATTGTACATATAATATATGTATT [XGTACX_site1492]", "gcPBM binding intensity (ln)": "8.27 ± 0.19"}, {"sequence": "GAAGAAAAATAAAAAGTGCAAAAAAAGTAAAAATTT [GTGCAC_site9897]", "gcPBM binding intensity (ln)": "8.95 ± 0.49"}, {"sequence": "TGCAAAAAAAAAAAAAAAAAATATATGGAAATATAT [GTGCAC_negctrl_site257]", "gcPBM binding intensity (ln)": "8.54 ± 0.19"}, {"sequence": "ATATATTTCTGTCAAGCACACATAATATTAATATAT [CACACA_site7993]", "gcPBM binding intensity (ln)": "8.86 ± 0.45"}, {"sequence": "ATATCCTACTTCTAGTGTACATATATGGACTGATGA [XGTACX_site3683]", "gcPBM binding intensity (ln)": "8.87 ± 0.35"}, {"sequence": "TTTAAAATTATAAGGATTAAAAAAAAAAAAAATAAA [CACACA_negctrl_site114]", "gcPBM binding intensity (ln)": "8.27 ± 0.45"}, {"sequence": "ATTTATTAATTACCATGTATAAAAAATTATATAATA [CACACA_negctrl_site581]", "gcPBM binding intensity (ln)": "8.19 ± 0.51"}, {"sequence": "TATTGTTATTAAAAATGTACATATAAATTTCTTATT [XGTACX_site1409]", "gcPBM binding intensity (ln)": "8.32 ± 0.33"}, {"sequence": "TATATATATATATATACACACTATATAATTCAAACA [CACACA_site4712]", "gcPBM binding intensity (ln)": "10.1 ± 0.33"}, {"sequence": "AAGAAAAAAAAAAAAACACACATATATTTATTTATA [CACACA_site7042]", "gcPBM binding intensity (ln)": "8.06 ± 0.47"}, {"sequence": "TATATATATTATATATGTACATATTATATATATATA [XGTACX_site7300]", "gcPBM binding intensity (ln)": "9.46 ± 0.17"}, {"sequence": "TAGAAAAAAATAGATGCATGCAATGAATGAATAATA [TGCATGCA_site14]", "gcPBM binding intensity (ln)": "10.3 ± 0.17"}, {"sequence": "GTTTTTATCATATCATGTACGTATTTTATTTTTTTT [XGTACX_site8643]", "gcPBM binding intensity (ln)": "9.03 ± 0.32"}, {"sequence": "GTTGCAATTAACACTAGTACATATAAGTAGTTTATT [XGTACX_site2063]", "gcPBM binding intensity (ln)": "8.72 ± 0.18"}, {"sequence": "TATATATATAAATACACACACATATATATATATATA [CACACA_site4867]", "gcPBM binding intensity (ln)": "10.2 ± 0.25"}, {"sequence": "TATACATACATACATACACACACACCGATATATACA [CACACA_site8184]", "gcPBM binding intensity (ln)": "8.78 ± 0.42"}, {"sequence": "TACTGATCCACATTTATACACACCTCGGTTTGTAGA [CACACA_site417]", "gcPBM binding intensity (ln)": "8.56 ± 0.4"}, {"sequence": "TAAAATTAATTTCTGTTGCACTTATTATTAATTAAC", "gcPBM binding intensity (ln)": "8.84 ± 0.4"}, {"sequence": "AAAAAAAAAAAAAAATGTACATATATATAAATATAT [XGTACX_site6768]", "gcPBM binding intensity (ln)": "8.34 ± 0.4"}, {"sequence": "TCCTTATAAAAATACACACAAACTTTAATTAAAACA [CACACA_site3730]", "gcPBM binding intensity (ln)": "8.45 ± 0.58"}, {"sequence": "TGGATTTTGTATTAATGTACATATATATATATATAT [XGTACX_site4442]", "gcPBM binding intensity (ln)": "10.2 ± 0.51"}, {"sequence": "TTTTTTTTTTTTTACACACCCAAATCACATACATAT [CACACA_site6089]", "gcPBM binding intensity (ln)": "8.59 ± 0.44"}, {"sequence": "TGTTAATTTCATTTTCTACACACCTATCCTTTTTTT [CACACA_site8157]", "gcPBM binding intensity (ln)": "8.88 ± 0.47"}, {"sequence": "TGTATTATATATGTGTGTACATATTTTTTTTTTTTT [XGTACX_site3351]", "gcPBM binding intensity (ln)": "8.47 ± 0.34"}, {"sequence": "ATATAATATATTTTCACACATATTTTATGATGATAA [CACACA_site5614]", "gcPBM binding intensity (ln)": "8.3 ± 0.42"}, {"sequence": "ATGCACATTTATAAAAGTACATGTATGTAATATGTT [XGTACX_site830]", "gcPBM binding intensity (ln)": "8.77 ± 0.33"}, {"sequence": "TTCACTTTTTTTTTTTTTTTTTTTTTTTTTTTTATT [GTGCAC_negctrl_site350]", "gcPBM binding intensity (ln)": "8.07 ± 0.56"}, {"sequence": "AAAAAAAAAAAAATGTAATTTTTTAATTATTTATAT [GTGCAC_negctrl_site436]", "gcPBM binding intensity (ln)": "7.96 ± 0.43"}, {"sequence": "AGTATATTAATATAATGTACAAACGTTTATTTTGTA [XGTACX_site5980]", "gcPBM binding intensity (ln)": "8.59 ± 0.42"}, {"sequence": "AGGAAAAAAGAAAAAACACACATAAATATATATATA [CACACA_site3085]", "gcPBM binding intensity (ln)": "9.64 ± 0.23"}, {"sequence": "TACATTTTTATTTTTACACACATATATATATATATA [CACACA_site1021]", "gcPBM binding intensity (ln)": "10.1 ± 0.31"}, {"sequence": "ATTTATTATTATATCACACATAATATATTAAATGAT [CACACA_site5821]", "gcPBM binding intensity (ln)": "8.28 ± 0.39"}, {"sequence": "TAAATATAAACACAAACACACACATATATATATATA [CACACA_site7978]", "gcPBM binding intensity (ln)": "10.1 ± 0.42"}, {"sequence": "TATATAAATATACACCCACACACATATATATATATA [CACACA_site9247]", "gcPBM binding intensity (ln)": "10.2 ± 0.26"}, {"sequence": "ATATATATATATATATATATAATTTTTTTTGTTTTT [TGCATGCA_negctrl_site453]", "gcPBM binding intensity (ln)": "10.3 ± 0.3"}, {"sequence": "GTGAATATTAAAAAATGTACACAATTATATGTATAT [XGTACX_site4834]", "gcPBM binding intensity (ln)": "8.49 ± 0.28"}, {"sequence": "ACAAAATAAAACATCTGTACATATTATTATTATAAG [XGTACX_site4802]", "gcPBM binding intensity (ln)": "8.34 ± 0.35"}, {"sequence": "CACATATATACACATACACACACACCCATACACCCA [CACACA_site8505]", "gcPBM binding intensity (ln)": "8.77 ± 0.33"}, {"sequence": "GTAATCCACAAACACACACACATACACATATATATA [CACACA_site2728]", "gcPBM binding intensity (ln)": "8.78 ± 0.34"}, {"sequence": "TAGCTCGTTCGGAGCACACACATATATATATATATA [CACACA_site1948]", "gcPBM binding intensity (ln)": "10.3 ± 0.28"}, {"sequence": "TACATACATAAACACACACACACATATATATATATA [CACACA_site8953]", "gcPBM binding intensity (ln)": "10.1 ± 0.35"}, {"sequence": "ATGTGTATATATTATTGTACATATATATATATATAT [XGTACX_site4627]", "gcPBM binding intensity (ln)": "10.3 ± 0.2"}, {"sequence": "TATAATCATAAATACACACACATATATATATATATA [CACACA_site5224]", "gcPBM binding intensity (ln)": "10.2 ± 0.42"}, {"sequence": "AACACATACAGATATGCACACATTTTATTCCATTAT [CACACA_site5565]", "gcPBM binding intensity (ln)": "8.84 ± 0.34"}, {"sequence": "GTACAAAAAAAAATAAAATACATATATATATATATA [GTGCAC_negctrl_site364]", "gcPBM binding intensity (ln)": "10.1 ± 0.41"}, {"sequence": "AATGATTTTAAATGAACATAATTTATATTCATAACA [GTGCAC_negctrl_site256]", "gcPBM binding intensity (ln)": "8.04 ± 0.42"}, {"sequence": "ATATTTTTTTTCTACACACATACAAATATATATTAT [CACACA_site2359]", "gcPBM binding intensity (ln)": "8.97 ± 0.46"}, {"sequence": "AGGATACACGGACACACACACATATAGATTTATATA [CACACA_site6552]", "gcPBM binding intensity (ln)": "8.59 ± 0.52"}, {"sequence": "TTATGTAAATAATTTTGTACTTAAATTATTATATAA [XGTACX_site1491]", "gcPBM binding intensity (ln)": "8.08 ± 0.4"}, {"sequence": "TATATATATTTATGTACACACATATATACCTTTCAT [CACACA_site5479]", "gcPBM binding intensity (ln)": "8.74 ± 0.23"}, {"sequence": "ATATATTTTATTCCTATATATATATATATATATATA [GTGCAC_negctrl_site556]", "gcPBM binding intensity (ln)": "10.2 ± 0.49"}, {"sequence": "ATAAGTAATATAATATGTACATATATATATATATAT [XGTACX_site3818]", "gcPBM binding intensity (ln)": "10.2 ± 0.37"}, {"sequence": "ATAATGTAGAACTAGAGTACATAAAAAAATAAACAT [XGTACX_site5205]", "gcPBM binding intensity (ln)": "9.06 ± 0.47"}, {"sequence": "AATAAGTTATTATTTTGTACACATAAATAATACGTT [XGTACX_site814]", "gcPBM binding intensity (ln)": "8.32 ± 0.3"}, {"sequence": "CTTTTCTATTTTTTCGTGCACTATAAATATTTTAAT", "gcPBM binding intensity (ln)": "9.6 ± 0.23"}]}]}
